# From PubChem BioAssay (NCI)
# About 79,000 compounds went through this panel and 15% of them were active in at least one assay; those are over-represented in the sample as a whole. Unmarked numbers belong to inactive results. Calls of active or inactive are those of the source. Cut-off read from the data, not from the text of the source: active = growth inhibition above about 70%; inactive = the rest.
# Legend:
# [1] = NCI Yeast Anticancer Drug Screen. Data for the rad50 strain (AID 155);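 note: 0% = growth of vehicle-only cultures of the same strain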; conditions: S. cerevisiae rad50 strain growth inhibition; at 50.0 µM; stronger effect = higher value
# In short: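 DNA repair mutant yeast, compound exposure, growth read-out; inhibition is taken relative to vehicle.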
# [2] = NCI Yeast Anticancer Drug Screen. Data for the mec2-1 strain (AID 157); conditions: S. cerevisiae mec2-1 strain, at 50.0 µM, stronger effect = higher value
# In short: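 Growth inhibition is read against vehicle-treated controls after compound exposure of the mec2-1 yeast strain, which is defective in DNA damage repair or cell cycle control.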
# [3] = NCI Yeast Anticancer Drug Screen. Data for the sgs1 mgt1 strain (AID 161);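 note: 0% = growth of cultures given vehicle only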; conditions: S. cerevisiae sgs1 mgt1 strain, at 50.0 µM, stronger effect = higher value
# In short: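 This yeast growth screen uses a strain with defined DNA-repair lesions; compound-treated growth is compared with vehicle-treated growth.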
# [4] = NCI Yeast Anticancer Drug Screen. Data for the cln2 rad14 strain (AID 165);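 note: 0% = growth equal to vehicle treated cultures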; conditions: S. cerevisiae cln2 rad14 strain, at 50.0 µM, stronger effect = higher value
# In short: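 Growth inhibition, relative to vehicle-treated controls, is the read-out. The test organism is a yeast strain with defined genetic alterations, cln2 rad14.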
# [5] = NCI Yeast Anticancer Drug Screen. Data for the bub3 strain (AID 167); conditions: S. cerevisiae bub3 mutant strain, at 50.0 µM, stronger effect = higher value
# In short: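 In this screen, a yeast mutant lacking normal mitotic checkpoint function is challenged with compound. Relative growth versus vehicle gives the inhibition value.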
# [6] = NCI Yeast Anticancer Drug Screen. Data for the mlh1 rad18 strain (AID 175); conditions: S. cerevisiae mlh1 rad18 strain growth inhibition; at 50.0 µM; stronger effect = higher value
# In short: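 Cells of a genetically altered yeast strain, deficient in DNA damage repair, were treated with compound. Their growth was then compared with that of vehicle-treated cultures to give inhibition.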
Structure (SMILES),growth inhibition [1],growth inhibition [2],growth inhibition [3],growth inhibition [4],growth inhibition [5],growth inhibition [6]
CC1(C)CCc2c(cc3c(c2O)CCC(C)(C)O3)O1,4.6%,7.6%,-10.7%,12.9%,9.05%,8.45%
CCCCCCC(=O)/C=C/c1ccc(Cl)cc1,11.9%,-22.1%,-3.1%,-6.5%,16.2%,-15.6%
O=Cc1ccc(-c2cccc([N+](=O)[O-])c2)s1,4.9%,6.1%,-14.1%,19.9%,6.1%,1.85%
COC(=O)c1ccccc1NC(=O)/C(=N\NC(C)(C)C)C(C#N)c1nc(-c2ccc([N+](=O)[O-])cc2)cs1 (configuration not stated),-4.35%,14%,-0.6%,18.6%,26.1%,-8.3%
CN(C)c1nc(NN)c2c(-c3ccccc3)c(-c3ccccc3)oc2n1,10.2%,3.9%,2.3%,9.35%,20.2%,-11.2%
CC12CCC(=O)C=C1CCC1C2CCC2(C)C1CCC2(O)C(=O)Cn1c(=O)[nH]cc(F)c1=O (configuration not stated),-0.8%,-1.2%,5.75%,10.8%,-1.2%,11.4%
O=C(COc1ccccc1)Nc1cccc(C(=O)O)c1,1.2%,13.5%,21.9%,0.9%,36.6%,32.2%
Cc1noc(N)c1Sc1ccc(Br)cc1,98.7% (active),98.8% (active),99% (active),98.5% (active),98.8% (active),99.1% (active)
CC(=O)CC1CCCCCC1,4.3%,4.3%,0.45%,-11.3%,2.1%,6.3%
CN(C)c1ccc(C=C(c2ccc(N)cc2)c2ccc(N)cc2)cc1,9.25%,-1.05%,24.3%,-0.6%,52.4%,20.6%
CCOc1c(N=Nc2ccccc2)c(C)nn1C(N)=S,-55.9%,-24.6%,9.95%,-40.9%,0.4%,3.4%
Nc1c(C(=O)O)cccc1C(=O)O,5.25%,-18.6%,-11.7%,0.55%,4.1%,6.75%
CC1=COCCO1,-9.9%,-9.35%,-9.35%,6.85%,12.7%,0.5%
O=C(O)Cc1ccccc1C(=O)O,12.9%,2.3%,7.7%,13.8%,-19%,-5%
COC1OCC(OS(C)(=O)=O)C(NC(C)=O)C1OS(C)(=O)=O (configuration not stated),-13.9%,-2.85%,-3.05%,-19.2%,0.45%,2.25%
CC(=O)Nc1ccc(S(=O)(=O)NN)cc1,-15.7%,-12.1%,-4.75%,10.2%,5.25%,9.1%
Cc1cc(C(C)C)cc(C(C)C)c1,-6.25%,-13.9%,-9.45%,-4%,-0.85%,7.95%
COC(=O)c1cccc2c1cc(Br)c1ccccc12,1.75%,11.6%,14.2%,-30.4%,1.35%,16.3%
CCOC(=O)c1nc2ccc(C(F)(F)F)cc2nc1Nc1cc(OC)c(OC)c(OC)c1,-33.4%,-17.4%,-30.8%,2.85%,-13.6%,-11.1%

Structure (SMILES),growth inhibition [1],growth inhibition [2],growth inhibition [3],growth inhibition [4],growth inhibition [5],growth inhibition [6]
CCN(CC)c1ccc(N=C2C=C(C(=O)Nc3ccc(C(=O)O)cc3)C(=O)c3ccccc32)c(C)c1,-10.2%,-25%,-16.9%,0.9%,-0.65%,-18.2%
Cc1ccc(NC(=O)CC2C(=O)Nc3ccccc3S2(=O)=O)c(C)c1 (configuration not stated),-24.6%,-24.8%,-6.8%,20.6%,-2.85%,-10.6%
Cc1c(Cl)ccc2nc3ccccc3nc12,32.4%,18.8%,12.7%,-4.85%,61.6%,34.5%
CCOC(=O)C(=CN(C)c1ccc(C)cc1)C(=O)OCC,20.4%,2.65%,8.2%,9.7%,25.6%,8.9%
CC(C)(C)C1CC/C(=N\Nc2ccc([N+](=O)[O-])cc2[N+](=O)[O-])C(Cc2ccccc2)C1 (configuration not stated),11.9%,21.1%,19.5%,-26.6%,16.9%,0%
CC(=O)Nc1ccc(C2CC(c3ccc([N+](=O)[O-])cc3)=Nc3ccccc3S2)cc1 (configuration not stated),32.8%,24.6%,34.1%,17.6%,13.9%,49.9%
O=c1[nH]c2c(Br)cccc2c2ccccc12,43.1%,3.85%,11.8%,-30.9%,-14.5%,17.5%
CCN(CC)CCNc1cc(C)nc(/N=C(\N)Nc2ccc(Cl)cc2)n1,23.9%,1.05%,18.1%,-14.8%,11.6%,30.8%
COc1cc(C2c3cc4c(c(OC(=O)c5ccccn5)c3CC3COC(=O)C32)OCO4)cc(OC)c1OC (configuration not stated),8.1%,10.1%,11.6%,-9.5%,13%,34%
COC(=O)N/N=C/c1oc(-c2ccccc2)c(-c2ccccc2)c1[N+](=O)[O-],-2.15%,-12.6%,16.5%,20.8%,-10.1%,-8.2%
CCOC(=O)c1nnc(C)[nH]c1=O,13.4%,-5.5%,-14.5%,-43.9%,-2.8%,15%
Nc1nc(-c2ccc(-c3ccccc3)cc2)cc(=O)[nH]1,0.25%,27.6%,-4.8%,-8.25%,7.5%,-25.8%
CC1COC(c2ccc(C(C)C)cc2)O1 (configuration not stated),7.5%,0.35%,0.25%,-8.9%,0.55%,-4.4%
O=C(O)CNC1=NCCN1,-0.8%,2.5%,-8.4%,-41.4%,-24.1%,-3.2%
CC(C)NC(=O)Nc1ccccc1Cl,-4.45%,-8.9%,6.9%,-28.8%,-11.8%,-0.7%
C/C=C1\CN2CCc3c([nH]c4ccccc34)C2C=C1CCO (configuration not stated),-19.1%,-34.4%,-26.4%,-13.2%,-41.1%,-43.7%
Cc1cn(C2CCN(CC3COC(C)(C)O3)O2)c(=O)[nH]c1=O (configuration not stated),-13.5%,-11.9%,-26.3%,-24.9%,-5.35%,-19.6%
O=c1c2ccccc2c(Cc2ccccc2)nn1C1CCCCCC1,-14.2%,2%,30.9%,-29.5%,27.1%,16.1%
